From PubChem BioAssay (NCATS)
Records with an inconclusive call do not appear. A call without a number means that no potency is given here. Calls of active or inactive are those of the source. The call rests on the fitted dose curve; in most records, active means well fitted curve in the direction sought with a large enough effect; inconclusive means small, poorly fitted or top-dose-only effect, or another doubt; inactive means no such curve, though single readings can be large; an effect the other way counts as inactive or inconclusive.

Molecular target: Cytochrome P450 3A4 (Homo sapiens) (UniProt P08684)
Assay: qHTS Assay for Inhibitors and Substrates of Cytochrome P450 3A4 (AID 884); further: nearly all actives have a fitted effect of over 50% in size
Conditions: recombinant CYP3A4, Luciferin-PPXE luminescence; series mostly up to 57.1 µM
Method in brief: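 Luminescent readout of luciferin produced by CYP3A4 (20 nM) dealkylation of Luciferin-PPXE, 25 uM (its KM). NADPH-driven reaction ran 60 min at RT after 10 min compound preincubation; data scaled to 57 uM ketoconazole as 100% inhibition.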

Cytochrome P450 3A4 (Homo sapiens), sequence (P08684 whole entry, looked up): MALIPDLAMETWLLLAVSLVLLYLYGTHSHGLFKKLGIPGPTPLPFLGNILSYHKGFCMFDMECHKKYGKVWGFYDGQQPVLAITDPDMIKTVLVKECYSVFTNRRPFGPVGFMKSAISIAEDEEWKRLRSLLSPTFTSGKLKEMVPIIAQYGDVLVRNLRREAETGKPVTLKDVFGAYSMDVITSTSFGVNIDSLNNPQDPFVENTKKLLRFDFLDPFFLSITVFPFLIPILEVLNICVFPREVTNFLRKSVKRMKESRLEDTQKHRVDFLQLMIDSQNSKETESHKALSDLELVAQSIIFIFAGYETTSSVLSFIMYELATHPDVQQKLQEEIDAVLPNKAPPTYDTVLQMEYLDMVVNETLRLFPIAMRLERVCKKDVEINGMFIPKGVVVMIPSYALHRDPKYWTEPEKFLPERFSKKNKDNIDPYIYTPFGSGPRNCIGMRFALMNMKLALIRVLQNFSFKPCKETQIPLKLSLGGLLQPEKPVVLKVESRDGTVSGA

Row | SMILES | Potency
1 | CCC(Cc1c(I)cc(I)c(N)c1I)C(=O)O (centres undefined) | inactive
2 | CCCCC(CC)CN1CN(CC(CC)CCCC)CC(C)(N)C1 (centres undefined) | inactive
3 | COP(=O)(OC)OC(c1ccc(Cl)cc1)P(=O)(OC)OC (centres undefined) | inactive
4 | O=c1[nH]c(=O)n([C@H]2C[C@H](O)[C@@H](CO)O2)cc1F | inactive
5 | CN(C)CCOC(c1ccc(Cl)cc1)c1ccccn1 (centres undefined) | inactive
6 | O=C(O)CCNC(=O)c1ccccc1 | inactive
7 | CCOC(=O)[C@H](CCc1ccccc1)N[C@@H](C)C(=O)N1[C@H](C(=O)O)C[C@H]2CCCC[C@@H]21 | inactive
8 | O=C(O)P(=O)(O)O | inactive
9 | CC(C(=O)O)c1cccc(Oc2ccccc2)c1 (centres undefined) | inactive
10 | CC(=O)NCCCCCC(=O)O | inactive
11 | CNCCc1ccccn1 | inactive
12 | CCN(CC)CCOc1ccc2c(c1)C(=O)c1cc(OCCN(CC)CC)ccc1-2 | inactive
13 | C[N+]12CCC(CC1)C(OC(=O)C(O)(c1ccccc1)c1ccccc1)C2 (centres undefined) | inactive
14 | CC(C)NCC(O)c1ccc2ccccc2c1 (centres undefined) | inactive
15 | CCCc1ncc(C[n+]2ccccc2C)c(N)n1 | inactive
16 | C[C@H]1[C@H]2CC[C@H]3[C@@H]4CC=C5C[C@@H](N(C)C)CC[C@]5(C)[C@H]4CC[C@]23CN1C | inactive
17 | COc1ccc(-c2cc(C(F)F)nn2-c2ccc(S(N)(=O)=O)cc2)cc1F | inactive
18 | Nc1ccc(C(=O)NCC(=O)O)cc1 | inactive
19 | CN(C)CCOC(=O)C(c1ccccc1)C1(O)CCCC1 (centres undefined) | inactive
20 | O=C1C(O)=C(O)C(=O)C(O)=C1O | inactive
21 | CCCCCN=C(N)N/N=C/c1c[nH]c2ccc(OC)cc12 | inactive

Molecular target: Cytochrome P450 3A4 (Homo sapiens) (UniProt P08684)
Assay: qHTS Assay for Activators of Cytochrome P450 3A4 (AID 885); further: nearly all actives have a fitted effect of over 65% in size
Conditions: recombinant CYP3A4, Luciferin-PPXE luminescence, 60 min; series mostly up to 57.1 µM
Method in brief: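 Activators are scored by enhanced luminescence from CYP3A4 conversion of luciferin-PPXE (25uM, equal to KM) to luciferin, after 60 min at RT with an NADPH-regenerating system.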

Row | SMILES | outcome
22 | Cc1c(-c2ccccc2)oc2c(C(=O)OCCN3CCCCC3)cccc2c1=O | inactive
23 | CC[C@H](c1ccc(O)cc1)[C@@H](CC)c1ccc(O)cc1 | inactive
24 | CCN(CC)CCNc1ccc(CO)c2sc3ccccc3c(=O)c12 | inactive
25 | CCOC(=O)c1ccc(N)cc1 | inactive
26 | O=C1C(CCS(=O)c2ccccc2)C(=O)N(c2ccccc2)N1c1ccccc1 (centres undefined) | inactive
27 | Cc1cc(-c2ccccc2)nnc1NCCN1CCOCC1 | inactive
28 | Nc1ccc(S(=O)(=O)Nc2cnc3ccccc3n2)cc1 | inactive
29 | CCN(CC)CCOC(=O)C(Cc1cccc2ccccc12)CC1CCCO1 (centres undefined) | inactive
